Reference: PubChem BioAssay
Activity calls are given as the source filed them.

What was measured:
[1] = system: PRMT1 (protein arginine N-methyltransferase 1); experiment: small molecules binding arginine methyltransferase PRMT1 – biochemical, small-molecule microarray, 635 nm fluorescence, primary screen (AID 1088); conditions: higher = more signal;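 note: binding of Prmt1 protein to compounds spotted on small-molecule microarray slides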
[2] = growth effects on S. cerevisiae YJM789 – YJM789 clinical isolate, OD600, 24 h, basal, primary screen (AID 1089); conditions: higher = more signal, called active from +8 up or from −8 down;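 note: growth of clinical yeast isolate S. cerevisiae YJM 789 seeded 1000 cells per well; test concentration not given here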
[3] = S. pombe growth modifiers, basal conditions – strain 972, OD600, 24 h, no modulator, primary screen (AID 1090);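 note: basal condition with compound alone and no growth modifier present; test concentration not given here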; conditions: S. pombe 972 growth, higher = more signal, called active from +8 up or from −8 down
[4] = budding yeast growth modifiers under rapamycin – strain BY4716, OD600, 96 h, primary screen (AID 1091); note: test concentration not given here; conditions: S. cerevisiae BY4716 + rapamycin, higher = more signal, called active from +8 up or from −8 down
[5] = target: Torsin-1A-interacting protein 2 (Homo sapiens) (UniProt Q8NFQ8); experiment: small molecules binding lysate-expressed LULL1 – cell lysate, human LULL1 lysate, 635/667 nm fluorescence, primary screen (AID 1092); conditions: small-molecule microarray, hLULL1 lysate binding, 635 nm fluorescence; higher = more signal;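 note: probe is lysate of COS7 cells overexpressing human LULL1; score merges per-feature 667 nm fluorescence with signal-to-noise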
[6] = optical density change of DRC41 E. coli – strain DRC41, OD650, 24 h, E. coli filamentation project, primary screen (AID 1093);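 note: MC1000 strain lacking acrAB efflux and sulA so SOS filamentation is blocked; test concentration not given here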; conditions: E. coli DRC41 growth, higher = more signal, called active from +8 up or from −8 down
[7] = probe aLefty2 binding to arrayed compounds – biochemical, biotinylated probe, 635/667 nm fluorescence, primary screen (AID 1094); conditions: small-molecule microarray, higher = more signal;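 note: score merges spot fluorescence near 667 nm with spot signal-to-noise ratio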
[8] = system: Noggin (protein binding on small-molecule microarray); experiment: small molecules binding Noggin protein – biochemical, 635/667 nm fluorescence, primary screen (AID 1095); conditions: 635 nm fluorescence, higher = more signal;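 note: score merges 667 nm feature fluorescence with signal to noise over triplicate slides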
[9] = target: Neurogenic locus notch homolog protein 3 (Homo sapiens) (UniProt Q9UM47); experiment: small molecules binding NOTCH3 protein – biochemical, 635/667 nm fluorescence, primary screen (AID 1096); conditions: small-molecule microarray, 635 nm fluorescence, higher = more signal
[10] = probe aEGFR binding to arrayed compounds – biochemical, biotinylated probe, 635/667 nm fluorescence, primary screen (AID 1097); conditions: small-molecule microarray, higher = more signal;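 note: probe is a biotinylated anti-EGFR antibody binding compounds printed on slides; score combines fluorescence near 667 nm and signal to noise of each spot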
[11] = system: Plasmodium falciparum Sir2 (PF13_0152, Sir2A); experiment: Plasmodium falciparum Sir2A binding compounds – biochemical, small-molecule microarray, 635 nm fluorescence, primary screen (AID 1098); conditions: fluorescence 635 nm, higher = more signal;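 note: score merges spot fluorescence intensity with its signal-to-noise ratio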
[12] = probe aDKK1 binding to arrayed compounds – biochemical, biotinylated probe, 635/667 nm fluorescence, primary screen (AID 1099); conditions: small-molecule microarray, higher = more signal;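 note: score merges 667nm spot fluorescence with signal to noise across triplicate slides; reference of the scale not given here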
[13] = probe aCHRDL2 binding to arrayed compounds – biochemical, biotinylated probe, 635/667 nm fluorescence, primary screen (AID 1100); conditions: small-molecule microarray, higher = more signal
[14] = change in splice reporter luminescence, either direction, cell-based, HEK293, spliceosome inhibition project, primary screen (AID 1101); conditions: HEK293 splicing luciferase reporter, 24 h, higher = more signal, called active from +8 up or from −8 down;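 note: HEK293 cells carrying a splicing-competent luciferase reporter gene; test concentration not given here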
[15] = target: Fibroblast growth factor 10 (Homo sapiens) (UniProt O15520); experiment: compounds binding fibroblast growth factor 10 – biochemical, small-molecule microarray, 635 nm fluorescence, primary screen (AID 1102); conditions: FGF10 binding, fluorescence 635 nm, higher = more signal
[16] = system: glycogen synthase kinase-3 (GSK3A per assay name; protocol says GSK3B); experiment: compounds binding glycogen synthase kinase-3 – biochemical, small-molecule microarray, 635 nm fluorescence, GSK3A, primary screen (AID 1103); conditions: fluorescence 635 nm, higher = more signal; note: the record names both GSK3A and GSK3B
[17] = target: Epidermal growth factor receptor (Homo sapiens) (UniProt P00533); experiment: compounds binding epidermal growth factor receptor – biochemical, small-molecule microarray, 635 nm fluorescence, primary screen (AID 1104); conditions: EGFR binding, higher = more signal;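 note: score merges 667 nm emission intensity with spot signal to noise over triplicate slides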
[18] = target: Follistatin-related protein 3 (Homo sapiens) (UniProt O95633); experiment: compounds binding follistatin-related protein 3 – biochemical, small-molecule microarray, 635 nm fluorescence, primary screen (AID 1105); conditions: FSTL3 binding, higher = more signal;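 note: score merges emission near 667 nm and signal to noise per printed spot across three slides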
[19] = target: Dickkopf-related protein 1 (Homo sapiens) (UniProt O94907); experiment: small molecules binding DKK1 protein – biochemical, small-molecule microarray, 635 nm fluorescence scan, primary screen (AID 1106); conditions: higher = more signal;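 note: score merges emission near 667 nm with signal to noise over three replicate slides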
[20] = system: Inhibin beta A chain (activin A); experiment: small molecules binding activin A – biochemical, small-molecule microarray, 635 nm fluorescence scan, primary screen (AID 1107); conditions: INHBA, higher = more signal;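 note: mouse activin A protein probed at 4.33 µg/mL on printed slides; score merges bound-protein fluorescence near 667 nm with spot signal-to-noise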

Dickkopf-related protein 1 (Homo sapiens), sequence (O94907 whole entry, looked up): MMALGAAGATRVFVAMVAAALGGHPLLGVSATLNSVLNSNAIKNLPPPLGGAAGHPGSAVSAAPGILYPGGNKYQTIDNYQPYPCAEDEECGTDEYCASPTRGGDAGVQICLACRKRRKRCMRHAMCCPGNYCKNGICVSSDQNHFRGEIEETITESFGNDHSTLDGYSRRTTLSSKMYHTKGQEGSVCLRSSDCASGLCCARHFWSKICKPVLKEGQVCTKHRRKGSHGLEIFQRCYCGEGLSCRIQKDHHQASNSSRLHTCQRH
Torsin-1A-interacting protein 2 (Homo sapiens), sequence (Q8NFQ8 whole entry, looked up): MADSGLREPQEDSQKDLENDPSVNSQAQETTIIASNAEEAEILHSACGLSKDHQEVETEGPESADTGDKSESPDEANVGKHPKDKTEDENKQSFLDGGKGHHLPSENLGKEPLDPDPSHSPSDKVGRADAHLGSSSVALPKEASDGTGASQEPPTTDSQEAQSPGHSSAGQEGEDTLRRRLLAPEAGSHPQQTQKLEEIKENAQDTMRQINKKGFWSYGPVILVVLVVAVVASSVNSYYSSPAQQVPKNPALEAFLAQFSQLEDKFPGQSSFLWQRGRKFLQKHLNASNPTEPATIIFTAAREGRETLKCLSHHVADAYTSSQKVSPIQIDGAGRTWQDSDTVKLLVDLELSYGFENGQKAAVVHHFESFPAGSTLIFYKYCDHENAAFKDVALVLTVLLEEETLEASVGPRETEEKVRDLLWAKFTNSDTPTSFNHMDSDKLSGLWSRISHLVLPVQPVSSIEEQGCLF
Neurogenic locus notch homolog protein 3 (Homo sapiens), sequence (Q9UM47 whole entry, looked up): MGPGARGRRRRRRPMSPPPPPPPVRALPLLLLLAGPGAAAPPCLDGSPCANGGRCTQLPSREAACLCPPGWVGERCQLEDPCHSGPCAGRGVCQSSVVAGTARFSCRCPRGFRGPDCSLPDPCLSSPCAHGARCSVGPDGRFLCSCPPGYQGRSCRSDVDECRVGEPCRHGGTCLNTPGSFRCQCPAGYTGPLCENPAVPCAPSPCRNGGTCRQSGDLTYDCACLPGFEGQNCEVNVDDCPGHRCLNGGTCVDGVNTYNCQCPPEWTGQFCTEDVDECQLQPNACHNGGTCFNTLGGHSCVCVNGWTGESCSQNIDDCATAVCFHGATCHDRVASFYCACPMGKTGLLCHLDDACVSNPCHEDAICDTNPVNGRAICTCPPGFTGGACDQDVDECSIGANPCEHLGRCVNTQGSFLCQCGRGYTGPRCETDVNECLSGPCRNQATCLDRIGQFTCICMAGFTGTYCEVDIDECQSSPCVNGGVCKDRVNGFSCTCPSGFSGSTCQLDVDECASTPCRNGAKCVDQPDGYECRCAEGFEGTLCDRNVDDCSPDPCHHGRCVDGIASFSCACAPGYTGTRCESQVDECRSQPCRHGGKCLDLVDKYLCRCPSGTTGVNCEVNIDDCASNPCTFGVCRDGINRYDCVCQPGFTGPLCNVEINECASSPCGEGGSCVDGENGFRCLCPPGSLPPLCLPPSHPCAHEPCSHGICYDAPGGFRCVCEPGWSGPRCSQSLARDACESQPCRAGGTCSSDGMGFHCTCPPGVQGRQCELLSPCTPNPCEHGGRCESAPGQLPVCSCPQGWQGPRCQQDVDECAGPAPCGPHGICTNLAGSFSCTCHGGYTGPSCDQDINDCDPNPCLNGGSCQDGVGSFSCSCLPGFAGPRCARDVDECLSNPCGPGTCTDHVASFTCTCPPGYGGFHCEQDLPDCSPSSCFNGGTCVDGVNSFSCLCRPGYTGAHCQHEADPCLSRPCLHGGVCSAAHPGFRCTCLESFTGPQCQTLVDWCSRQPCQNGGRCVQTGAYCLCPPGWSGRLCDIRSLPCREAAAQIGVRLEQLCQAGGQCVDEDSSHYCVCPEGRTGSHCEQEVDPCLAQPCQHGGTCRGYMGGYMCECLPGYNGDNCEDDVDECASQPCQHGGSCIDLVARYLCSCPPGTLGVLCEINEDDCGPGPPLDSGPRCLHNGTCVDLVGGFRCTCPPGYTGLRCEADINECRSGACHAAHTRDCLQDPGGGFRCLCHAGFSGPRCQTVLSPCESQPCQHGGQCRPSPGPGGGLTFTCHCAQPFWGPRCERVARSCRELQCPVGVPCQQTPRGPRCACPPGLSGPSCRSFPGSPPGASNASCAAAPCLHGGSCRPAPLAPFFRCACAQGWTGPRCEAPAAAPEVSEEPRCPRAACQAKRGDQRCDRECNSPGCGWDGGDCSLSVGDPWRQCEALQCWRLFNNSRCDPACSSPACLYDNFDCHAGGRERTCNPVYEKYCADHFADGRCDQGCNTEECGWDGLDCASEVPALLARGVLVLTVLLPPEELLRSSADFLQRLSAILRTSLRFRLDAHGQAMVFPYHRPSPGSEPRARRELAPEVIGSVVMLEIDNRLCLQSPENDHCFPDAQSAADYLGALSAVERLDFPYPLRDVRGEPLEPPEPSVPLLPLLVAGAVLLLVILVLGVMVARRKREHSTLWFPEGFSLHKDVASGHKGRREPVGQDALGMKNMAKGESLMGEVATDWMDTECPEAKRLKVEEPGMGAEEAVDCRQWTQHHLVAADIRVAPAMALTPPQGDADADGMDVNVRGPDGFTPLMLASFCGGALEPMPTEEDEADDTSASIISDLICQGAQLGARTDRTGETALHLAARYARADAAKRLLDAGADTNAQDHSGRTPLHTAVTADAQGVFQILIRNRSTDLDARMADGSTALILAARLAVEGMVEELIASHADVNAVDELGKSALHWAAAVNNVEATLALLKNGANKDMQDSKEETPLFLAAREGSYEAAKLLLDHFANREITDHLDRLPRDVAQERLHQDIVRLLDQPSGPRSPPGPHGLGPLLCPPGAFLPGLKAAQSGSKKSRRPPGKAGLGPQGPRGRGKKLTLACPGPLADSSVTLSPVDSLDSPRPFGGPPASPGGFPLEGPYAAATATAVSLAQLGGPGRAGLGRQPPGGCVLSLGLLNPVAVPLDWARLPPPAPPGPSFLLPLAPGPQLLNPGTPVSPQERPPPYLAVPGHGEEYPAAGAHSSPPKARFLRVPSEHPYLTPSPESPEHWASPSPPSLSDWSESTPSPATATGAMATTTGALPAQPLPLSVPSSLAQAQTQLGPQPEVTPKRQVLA
Follistatin-related protein 3 (Homo sapiens), sequence (O95633 whole entry, looked up): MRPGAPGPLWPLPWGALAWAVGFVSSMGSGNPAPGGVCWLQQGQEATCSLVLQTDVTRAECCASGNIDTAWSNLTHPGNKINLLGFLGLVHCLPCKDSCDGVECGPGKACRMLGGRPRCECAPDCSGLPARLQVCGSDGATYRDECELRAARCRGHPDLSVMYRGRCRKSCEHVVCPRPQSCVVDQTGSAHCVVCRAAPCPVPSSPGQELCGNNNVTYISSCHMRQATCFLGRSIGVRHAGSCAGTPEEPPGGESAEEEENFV
Epidermal growth factor receptor (Homo sapiens), sequence (P00533 whole entry, looked up): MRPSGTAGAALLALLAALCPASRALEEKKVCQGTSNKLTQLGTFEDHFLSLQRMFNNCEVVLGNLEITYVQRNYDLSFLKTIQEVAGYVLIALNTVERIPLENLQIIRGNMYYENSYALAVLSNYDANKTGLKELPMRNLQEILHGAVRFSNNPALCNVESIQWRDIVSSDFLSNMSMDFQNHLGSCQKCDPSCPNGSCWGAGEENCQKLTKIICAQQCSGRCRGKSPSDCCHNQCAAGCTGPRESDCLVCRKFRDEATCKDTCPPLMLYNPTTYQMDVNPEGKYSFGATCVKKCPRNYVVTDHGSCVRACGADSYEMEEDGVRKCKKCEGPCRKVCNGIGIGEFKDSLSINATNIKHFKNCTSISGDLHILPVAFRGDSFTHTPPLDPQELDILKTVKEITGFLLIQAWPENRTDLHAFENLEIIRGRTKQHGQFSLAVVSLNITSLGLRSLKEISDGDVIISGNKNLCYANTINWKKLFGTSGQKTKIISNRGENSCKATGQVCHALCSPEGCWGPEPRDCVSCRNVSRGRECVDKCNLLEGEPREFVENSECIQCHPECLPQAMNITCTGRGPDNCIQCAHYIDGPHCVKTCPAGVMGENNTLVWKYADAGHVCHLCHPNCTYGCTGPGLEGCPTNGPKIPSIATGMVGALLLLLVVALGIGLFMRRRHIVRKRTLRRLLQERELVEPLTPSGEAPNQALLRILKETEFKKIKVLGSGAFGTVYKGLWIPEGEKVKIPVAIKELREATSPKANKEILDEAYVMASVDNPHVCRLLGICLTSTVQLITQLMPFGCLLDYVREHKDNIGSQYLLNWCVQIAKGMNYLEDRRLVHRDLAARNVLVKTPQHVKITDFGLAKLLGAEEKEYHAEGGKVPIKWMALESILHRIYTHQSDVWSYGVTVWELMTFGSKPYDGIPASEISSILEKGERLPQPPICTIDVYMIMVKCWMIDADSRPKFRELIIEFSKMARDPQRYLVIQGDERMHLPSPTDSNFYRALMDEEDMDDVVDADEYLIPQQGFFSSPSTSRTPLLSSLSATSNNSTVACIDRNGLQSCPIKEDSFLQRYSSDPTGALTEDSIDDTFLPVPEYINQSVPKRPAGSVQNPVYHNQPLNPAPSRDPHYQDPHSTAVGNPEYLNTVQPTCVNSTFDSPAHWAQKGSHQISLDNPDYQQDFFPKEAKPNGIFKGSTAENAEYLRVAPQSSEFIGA
Fibroblast growth factor 10 (Homo sapiens), sequence (O15520 whole entry, looked up): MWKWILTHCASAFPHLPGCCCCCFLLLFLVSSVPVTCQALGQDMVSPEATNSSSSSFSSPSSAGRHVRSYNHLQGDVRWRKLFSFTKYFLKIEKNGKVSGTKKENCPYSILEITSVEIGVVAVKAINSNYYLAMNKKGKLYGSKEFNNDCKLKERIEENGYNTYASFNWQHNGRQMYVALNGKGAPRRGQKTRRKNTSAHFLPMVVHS

| Structure (SMILES) | composite z-score [1] | z-score [2] | z-score [3] | z-score [4] | composite z-score [5] | z-score [6] | composite z-score [7] | composite z-score [8] | composite z-score [9] | composite z-score [10] | composite z-score [11] | composite z-score [12] | composite z-score [13] | z-score [14] | composite z-score [15] | composite z-score [16] | composite z-score [17] | composite z-score [18] | composite z-score [19] | composite z-score [20] |
| --- | --- | --- | --- | --- | --- | --- | --- | --- | --- | --- | --- | --- | --- | --- | --- | --- | --- | --- | --- | --- |
| CCO[C@H](c1cc(OC)cc([N+](=O)[O-])c1OC)[C@H](C)C=CCC(=O)OC | 1.11 | -0.57 (inactive) | -1.18 (inactive) | -0.187 (inactive) | -0.746 | 0.545 (inactive) | -0.233 | 0.927 | 0.0565 | -0.123 | 0.54 | -0.295 | -0.776 | 0.402 (inactive) | 0.0681 | 0.117 | 0.147 | 0.385 | 0.505 | 0.0666 |
| CCOC(=O)NN=C1C[C@@H](O)[C@@H](O)[C@@H]2[C@@H]3C(=O)N(c4cccc(Oc5ccccc5)c4)C(=O)[C@@H]3CC[C@H]12 | 0.626 | -1.57 (inactive) | -0.216 (inactive) | -0.873 (inactive) | 0.0068 | -0.998 (inactive) | -0.175 | 0.311 | 0.589 | -0.0371 | 0.424 | 0.104 | -0.566 | -0.652 (inactive) | 0.518 | 0.176 | 0.381 | 0.455 | 0.222 | 0.0233 |
| CC(C)CON=C1C[C@@H](O)[C@@H](O)[C@@H]2[C@@H]3C(=O)N(C4CCCCC4)C(=O)[C@@H]3CC[C@@H]12 | -0.0785 | 0.4 (inactive) | -0.513 (inactive) | 0.423 (inactive) | 1.64 | -0.233 (inactive) | -0.302 | 0.0295 | -0.519 | -0.154 | 1.17 | -0.22 | -0.198 | 0.353 (inactive) | -0.0852 | -0.925 | -0.305 | -0.504 | -0.607 | -0.164 |
| COC(=O)CC=C[C@@H](C)[C@@H](C=NO[C@@H](C)c1cn([C@H](CO)Cc2ccccc2)nn1)NS(=O)(=O)c1ccc(C)cc1 | 0.526 | -2.32 (inactive) | -1.2 (inactive) | -0.88 (inactive) | 0.112 | 0.122 (inactive) | -0.247 | 0.321 | 0.381 | -0.0398 | 1.18 | -0.0838 | -0.668 | -0.83 (inactive) | 0.582 | 0.252 | 0.519 | 0.449 | 0.47 | 0.408 |
| COC(=O)[C@@H]1CC[C@H](C)[C@@H](c2ccc(C)cc2)N1C(=O)c1ccc(C=NO[C@@H]2O[C@H](COC(C)=O)[C@@H](OC(C)=O)[C@H](OC(C)=O)[C@H]2OC(C)=O)cc1 | 1.43 | 1.26 (inactive) | -0.631 (inactive) | 0.876 (inactive) | 0.475 | -1.3 (inactive) | -0.0873 | 0.199 | 0.864 | 0.129 | 0.32 | -0.254 | -0.393 | -1.56 (inactive) | 0.666 | 0.798 | 0.323 | 0.92 | 0.374 | -0.059 |
| O=C1C[C@@H](O)[C@@H](O)[C@@H]2[C@@H]3C(=O)N(Cc4ccc5c(c4)OCO5)C(=O)[C@@H]3CC[C@H]12 | 0.0008 | 0.264 (inactive) | -0.587 (inactive) | -0.511 (inactive) | 0.443 | 0.378 (inactive) | -0.136 | 0.318 | 0.406 | 0.0135 | 0.063 | -0.312 | -0.406 | 1.03 (inactive) | 0.309 | 0.7 | 0.368 | 0.703 | 0.593 | 0.128 |
| CO[C@H](C1CCCCC1)[C@H](C)C=CCC(=O)OCCCc1ccccc1 | -0.53 | 1.37 (inactive) | 0.5 (inactive) | 1.49 (inactive) | -0.242 | -0.0775 (inactive) | -0.192 | -0.0107 | -0.226 | -0.134 | -0.023 | -0.38 | -0.708 | -0.0118 (inactive) | 0.227 | -0.518 | 0.471 | 0.201 | 0.287 | 0.332 |
| CCOC(=O)NN=C1C[C@@H](O)[C@@H](O)[C@@H]2[C@@H]3C(=O)N([C@@H](C)c4ccccc4)C(=O)[C@@H]3CC[C@H]12 | 0.215 | -0.612 (inactive) | 0.366 (inactive) | -0.222 (inactive) | 0.261 | 0.352 (inactive) | -0.0458 | 0.264 | 0.507 | 0.0122 | 0.209 | -0.0719 | -0.183 | -0.681 (inactive) | 0.225 | 0.515 | 0.308 | 0.345 | 0.309 | 0.121 |
| CC(CCN1CCc2nc(-c3ccccc3)c(-c3ccccc3)cc2C1)=NOC[C@@H](O)[C@H]1O[C@@H]2OC(C)(C)O[C@@H]2[C@H]1O | 1.53 | -0.987 (inactive) | -4.63 (inactive) | -4.56 (inactive) | 1.78 | 1.23 (inactive) | -0.342 | 0.449 | 0.41 | -0.0409 | 0.525 | -0.414 | -0.395 | 0.662 (inactive) | 0.743 | 0.587 | 0.28 | 0.583 | 0.341 | 0.376 |
| C#CCCCON=C1C[C@@H](O)[C@@H](O)[C@@H]2[C@@H]3C(=O)N(c4cccc(Oc5ccccc5)c4)C(=O)[C@@H]3CC[C@H]12 | -0.684 | 0.74 (inactive) | 0.202 (inactive) | -0.284 (inactive) | -0.204 | 0.676 (inactive) | -0.172 | -0.738 | -0.581 | -0.213 | 1.06 | -0.406 | 0.155 | -0.558 (inactive) | -0.948 | -1.56 | -0.356 | -0.845 | -0.557 | -0.69 |
